Results on nine compounds are retold here after PubChem BioAssay (NCATS).

A short description of assay [1]: qHTS assay for small molecule activators of the p53 signaling pathway (AID 651743; active = well fitted activation curve with a large enough effect in the signal ratio, not every such curve was filed as active; the % refers to the signal ratio; also: % of control where 0% means no effect). The following applies: HCT-116 p53RE-bla, beta-lactamase FRET ratio, 16 h; activation: stronger effect = higher value. A digest of the protocol:
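After 16 hours compound treatment at 37 C, HCT-116 cells stably expressing p53RE-driven beta-lactamase were loaded with LiveBLAzer B/G FRET substrate for 2 hours at room temperature. Fluorescence intensity served as the p53 activation read-out.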
(In general: Quantitative high-throughput screening tests each substance at several concentrations.)

Assay [2] can be described thus: qHTS assay for small molecule activators of the nuclear factor-kappa B (NF-kB) signaling pathway (AID 651749; active = well fitted activation curve with a large enough effect in the signal ratio; the % refers to the signal ratio; also: % of control where 0% means no effect). Particulars: NF-kB-bla ME-180 cells, beta-lactamase FRET ratio, 16 h; stronger effect = higher value. A digest of the protocol: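 Activation measured after 16 hr compound treatment at 37C, 5% CO2, of 2,000 ME-180 cells/well stably expressing an NF-kB response element–driven beta-lactamase reporter, via FRET-disruption fluorescence.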

Assay [3] addresses Peroxisome proliferator-activated receptor alpha (Homo sapiens) (UniProt Q07869). Briefly: qHTS assay for small molecule agonists of the peroxisome proliferator-activated receptor alpha (PPARalpha) signaling pathway (AID 651778). Also: potency is read from the fitted curve at half-maximal effect. As to max response: % of control where 0% means no effect. The following applies: PathHunter PPARalpha complementation, chemiluminescence, 6 h; max response: stronger effect = higher value. A digest of the protocol: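 Chemiluminescence from complemented enzyme reported PPARalpha activation in cells after 6 hr of compound treatment at 37 C. The detection reagent was incubated for 60 min at room temperature, and compounds were scored as agonists.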

The target in assay [4] is Arylsulfatase A (Homo sapiens) (UniProt P15289). As to the kind of experiment: qHTS screen for enhancers of Arylsulfatase A (ASA1): LOPAC Validation Assay (AID 720538). The following applies: ASA enzyme activity, LOPAC qHTS enhancer assay; series mostly up to 57.5 µM. The method in brief: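 SV40-transformed fibroblasts from an MLD patient (ASA-I179S) were treated with compound for 48 h at 37 C. They were then lysed with 0.5 mM pNCS substrate (final) for 14 h at room temperature and stopped with NaOH; signal read by fluorescence (Ex 525/Em 598 nm), with increase denoting enhanced activity.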
Sequence of Arylsulfatase A (Homo sapiens) (P15289 whole entry, looked up): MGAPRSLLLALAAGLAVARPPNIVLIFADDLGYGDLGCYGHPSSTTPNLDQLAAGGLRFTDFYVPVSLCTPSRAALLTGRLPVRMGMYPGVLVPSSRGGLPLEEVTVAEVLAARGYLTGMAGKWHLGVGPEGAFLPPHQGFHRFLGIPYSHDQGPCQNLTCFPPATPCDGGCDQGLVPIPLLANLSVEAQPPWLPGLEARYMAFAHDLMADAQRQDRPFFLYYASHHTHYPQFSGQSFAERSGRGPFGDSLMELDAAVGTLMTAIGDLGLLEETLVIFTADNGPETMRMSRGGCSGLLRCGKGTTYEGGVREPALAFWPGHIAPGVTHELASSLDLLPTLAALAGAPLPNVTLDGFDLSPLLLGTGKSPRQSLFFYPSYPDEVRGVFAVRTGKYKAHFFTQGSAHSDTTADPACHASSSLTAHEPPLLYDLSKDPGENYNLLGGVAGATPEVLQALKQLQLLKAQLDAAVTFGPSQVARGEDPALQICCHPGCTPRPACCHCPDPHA

Assay [5] in a line: qHTS for compounds that reverse cellular toxicity of Amyloid beta (A-beta) peptide in yeast: LOPAC Validation Assay (AID 720559).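 Also: plate controls were DMSO for no effect and equimolar ferric chloride plus clioquinol rescue for full effect.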 The following applies: yeast expressing A-beta; series mostly up to 46.1 µM. The method in brief:
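Yeast expressing toxic A-beta grown with pinned compounds at 30 C for 48 hr. Growth measured as absorbance at 600 nm; data normalized to DMSO and to an equimolar FeCl3/clioquinol mixture as positive control.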

Assay [6] in a line: qHTS for Activators of Parkin Expression: LOPAC Validation Assay (NLuc Reporter) (AID 720572). Particulars: Parkin promoter NanoLuc reporter cells, luminescence, percent of positive control, DMSO as zero; series mostly up to 46.1 µM. The method in brief:
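Compound effects on Parkin promoter activity were measured as NanoLuc luminescence after 24 h at 37 C. The neuronal reporter line also carried FLuc, which was read first. LOPAC compounds were tested at 7 concentrations, with normalization to DMSO (0%) and positive control (100%).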

Assay [7] can be described thus: qHTS for Activators of Parkin Expression: LOPAC Validation Assay (FLuc Reporter) (AID 720573). The following applies: Cell line, PRKN promoter firefly luciferase reporter; series mostly up to 46.1 µM. A digest of the protocol:
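Neuronal cell line stably expressing FLuc/NLuc coincidence reporter under the Parkin promoter, 1,500 cells/well, dosed 24 h after seeding in 7-point series for 24 h at 37 C. FLuc luminescence read; normalized to DMSO and positive control (100%).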

Assay [8] in a line: qHTS assay for small molecule agonists of the antioxidant response element (ARE) signaling pathway measured by Nrf2-dependant transcriptional activity (AID 720636; active = well fitted curve in the direction sought with a large enough effect in the repeat runs; an effect the other way counts as inactive or inconclusive; also: % of control where 0% means no effect). The following applies: ARE-luc HepG2, Nrf2 luciferase reporter, 16 h; series mostly up to 92.4 µM. A digest of the protocol:
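ARE-luc HepG2 cells carrying an Nrf2-responsive luciferase reporter, in medium with 1% dialyzed FBS, exposed to compound for 16 hr at 37 C, 5% CO2. Luminescence read 30 min after ONE-Glo addition.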

The nature of assay [9]: qHTS assay for small molecule agonists of the antioxidant response element (ARE) signaling pathway measured by Nrf2-dependant transcriptional activity - cell viability counter screen (AID 720653; active = well fitted curve in the direction sought with a large enough effect in the repeat runs; an effect the other way counts as inactive or inconclusive; also: % is scaled to controls: 0 for no effect and ±100 for the full control effect). The following applies: ARE-bla HepG2 viability, CellTiter-Glo ATP luminescence, 16 h; max response: stronger effect = lower value. A digest of the protocol:
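Cytotoxicity counter screen: intracellular ATP quantified by CellTiter-Glo luminescence in the same ARE-bla HepG2 plates, after 16 h compound exposure and a 2 h beta-lactamase substrate step.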

The nature of assay [10]: qHTS assay for small molecule agonists of the antioxidant response element (ARE) signaling pathway (AID 651741; active = well fitted activation curve with a large enough effect in the signal ratio; the % refers to the signal ratio; also: potency is read from the fitted curve at half-maximal effect; as to activation: % of control where 0% means no effect). The following applies: HepG2 ARE-bla reporter, beta-lactamase FRET ratio, 16 h; series mostly up to 96 µM. A digest of the protocol:
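Beta-lactamase reporter under ARE control in HepG2 cells, 2,000 per well, was induced by 16 h compound treatment at 37 C. Read-out was fluorescence from LiveBLAzer B/G FRET substrate after 2 h at room temperature.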

Assay [11] has as its target Tumor necrosis factor (Homo sapiens) (UniProt P01375). Briefly: qHTS assay to identify small molecules that stimulate Tumor Necrosis Factor-alpha (TNF-alpha) secretion (AID 651757; active = well fitted curve in the direction sought with a large enough effect in the signal ratio; the % refers to the signal ratio; also: 0% is about no effect). Particulars: Human cells, HTRF 665/615 ratio; series mostly up to 92.2 µM. A digest of the protocol: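 Human monocytic THP-1 cells are plated, treated with compound and held at 37 C for 17 hrs. Labeled anti-TNF-alpha antibody mixture is then added; after 3 hr at room temperature, TR-FRET signal reports secreted TNF-alpha.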

Assay [12] deals with Nuclear receptor ROR-gamma (Homo sapiens) (UniProt P51449). As to the kind of experiment: qHTS assay for small molecule antagonists of the retinoid-related orphan receptor gamma (ROR-gamma) signaling pathway (AID 651802).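 Also: CHO cells with doxycycline-induced ROR-gamma expression; % is scaled to controls: 0 for no effect and ±100 for the full control effect; nearly all actives have a fitted effect of over 60% in size.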 Particulars: ROR-gamma antagonist cell reporter assay; series mostly up to 92.2 µM. The method in brief:
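Steps: cells dispensed; compound or DMSO transferred by pin tool; doxycycline added to induce the ROR response element-driven luciferase; plates held 16hr at 37C; ONE-Glo added and luminescence measured.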

A short description of assay [13]: qHTS assay for small molecule antagonists of the retinoid-related orphan receptor gamma (ROR-gamma) signaling pathway - cell viability counter screen (AID 720652; active = well fitted curve in the direction sought with a large enough effect in the repeat runs; an effect the other way counts as inactive or inconclusive;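 also: CHO reporter cells with doxycycline-induced ROR-gamma expression; compound exposure lasted 16 hr before ATP read; % is scaled to controls: 0 for no effect and ±100 for the full control effect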). The following applies: RORgamma reporter cell line viability counter screen; series mostly up to 92.2 µM. The method in brief:
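Steps: seed CHO cells bearing TET-inducible ROR and ROR response element-luciferase; rest 5 hr at 37 C; add compound, then doxycycline; incubate 16 hr; add CellTiter-Glo and read luminescence as ATP-based viability.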

The target of assay [14] is Hexokinase-4 (Homo sapiens) + Glucokinase regulatory protein (Homo sapiens) (UniProt P35557+Q14397). As to the kind of experiment: qHTS assay for inhibitors of recombinant human GCK-GKRP interaction: Diaphorase-coupled assay (AID 743205). Particulars: G6PDH/diaphorase resorufin fluorescence; series mostly up to 57.5 µM. A digest of the protocol: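 Compounds pre-incubated 20 min with substrate, then 10 nM GST-GCK with 10 nM FLAG-GKRP added. GCK activity coupled via G6PDH and diaphorase to resorufin (5 mM glucose, 0.4 mM ATP, 0.15 mM NADP+, pH 7.6), read kinetically over 30 minutes at Ex 525/Em 590 nm.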
Sequence of Hexokinase-4 (Homo sapiens) + Glucokinase regulatory protein (Homo sapiens) (P35557 whole entry, looked up): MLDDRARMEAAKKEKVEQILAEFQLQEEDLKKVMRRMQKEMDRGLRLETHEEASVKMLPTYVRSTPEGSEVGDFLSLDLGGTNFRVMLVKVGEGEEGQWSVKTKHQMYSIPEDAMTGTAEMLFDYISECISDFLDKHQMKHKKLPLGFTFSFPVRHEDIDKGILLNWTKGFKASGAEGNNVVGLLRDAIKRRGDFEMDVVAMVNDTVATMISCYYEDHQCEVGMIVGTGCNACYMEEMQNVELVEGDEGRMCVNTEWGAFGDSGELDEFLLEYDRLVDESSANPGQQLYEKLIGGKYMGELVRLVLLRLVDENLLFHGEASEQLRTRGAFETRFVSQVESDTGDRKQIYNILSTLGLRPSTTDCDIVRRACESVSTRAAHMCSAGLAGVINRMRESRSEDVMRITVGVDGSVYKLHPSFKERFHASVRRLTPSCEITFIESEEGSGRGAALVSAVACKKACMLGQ
Sequence of Hexokinase-4 (Homo sapiens) + Glucokinase regulatory protein (Homo sapiens) (Q14397 whole entry, looked up): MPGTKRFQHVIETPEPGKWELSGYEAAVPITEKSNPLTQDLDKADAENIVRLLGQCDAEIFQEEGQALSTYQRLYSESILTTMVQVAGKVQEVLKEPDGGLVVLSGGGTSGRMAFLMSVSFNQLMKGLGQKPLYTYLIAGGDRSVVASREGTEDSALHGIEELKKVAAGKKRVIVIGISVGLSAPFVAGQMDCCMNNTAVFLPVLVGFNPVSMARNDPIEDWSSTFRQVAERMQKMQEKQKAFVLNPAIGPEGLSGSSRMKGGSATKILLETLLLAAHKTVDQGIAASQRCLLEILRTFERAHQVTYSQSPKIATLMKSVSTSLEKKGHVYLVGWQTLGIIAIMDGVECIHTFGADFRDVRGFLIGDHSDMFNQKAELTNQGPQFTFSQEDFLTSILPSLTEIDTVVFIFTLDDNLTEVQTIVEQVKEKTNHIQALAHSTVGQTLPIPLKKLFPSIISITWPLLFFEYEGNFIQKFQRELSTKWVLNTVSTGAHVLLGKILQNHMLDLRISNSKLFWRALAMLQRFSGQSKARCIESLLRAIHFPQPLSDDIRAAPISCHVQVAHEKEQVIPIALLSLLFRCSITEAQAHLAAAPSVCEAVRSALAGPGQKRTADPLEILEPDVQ

Assay [15] in a line: qHTS assay for environmental chemicals that activate the Aryl hydrocarbon Receptor (AhR) signaling pathway (AID 651777). Also: % of control where 0% means no effect; nearly all actives have a fitted effect of over 15% in size. Particulars: 1A2-DRE human hepatoma cells, luciferase, 24 h; activation: stronger effect = higher value. The method in brief: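 Human hepatoma 1A2-DRE cells stably carrying a DRE/CYP1A2 promoter–luciferase reporter, 1,200 cells/well, exposed to compound 24 hr at 37 C. Luciferase read by One-Glo luminescence after 30 min at room temperature; increased signal marks AhR activation.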

Assay [16] can be described thus: qHTS assay for small molecule disruptors of the mitochondrial membrane potential - 1 hr assay (AID 651754; calls by dose curve; also: % is scaled to controls: 0 for no effect and ±100 for the full control effect; nearly all actives have a fitted effect of over 35% in size). The following applies: series mostly up to 92.2 µM. The method in brief: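 Loss of mitochondrial potential shifts the cationic dye from red mitochondrial aggregates to green cytoplasmic monomers. Cells (HepG2) are treated with compound for 1 hr before a 30 min dye incubation at 37C.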

The nature of assay [17]: qHTS assay for small molecule disruptors of the mitochondrial membrane potential - 5 hr assay (AID 651755; calls by dose curve; also: % is scaled to controls: 0 for no effect and ±100 for the full control effect; nearly all actives have a fitted effect of over 40% in size). Particulars: JC-1-type ratio dye; series mostly up to 92.2 µM. The method in brief:
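Membrane-potential dye readout: red aggregate (540 ex/590 em) versus green monomer (490 ex/535 em) fluorescence after 30 min dye loading, following 5 hr compound exposure at 37C of overnight-plated HepG2 cells.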

Assay [18] is described as follows: qHTS for small molecule inhibitors of Yes1 kinase: Counter Assay (AID 686950).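 Also: no kinase present so only ADP-Glo detection of a fixed ADP amount is tested; luminescence from ADP-Glo reporting ADP in a fixed ATP and ADP mixture; 0% = DMSO wells with ATP plus ADP and -100% = ATP-only wells without ADP.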 The following applies: series mostly up to 76.9 µM. A digest of the protocol:
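ADP-Glo luminescence read after a 60 min room-temperature incubation of compound with an ATP/ADP mix (0.08 mM/0.02 mM) and no kinase, following a 20 min compound preincubation. Signal scaled between ATP+ADP (max) and 0.1 mM ATP-only (min) wells; Tris pH 7.5, Mg2+, DTT.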

Structures are written as SMILES. Where “and” joins values, the source holds several entries; their conditions need not be identical. Equal values may be shown once. Unmarked numbers belong to inactive results. Records with an inconclusive call do not appear. Calls of active or inactive are those of the source. Unless noted, calls follow the shape of the dose curve; as a rule, active = well fitted curve in the direction sought with a large enough effect; inconclusive = small, poorly fitted or top-dose-only effect, or another doubt; inactive = no such curve, though single readings can be large; an effect the other way counts as inactive or inconclusive.

Sequence of Tumor necrosis factor (Homo sapiens) (P01375 whole entry, looked up): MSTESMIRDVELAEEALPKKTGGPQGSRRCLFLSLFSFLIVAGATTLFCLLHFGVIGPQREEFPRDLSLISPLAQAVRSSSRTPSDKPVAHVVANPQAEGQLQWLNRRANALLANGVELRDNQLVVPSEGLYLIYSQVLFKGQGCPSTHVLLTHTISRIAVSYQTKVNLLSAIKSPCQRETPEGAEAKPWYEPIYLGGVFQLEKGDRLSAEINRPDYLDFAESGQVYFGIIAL
Sequence of Peroxisome proliferator-activated receptor alpha (Homo sapiens) (Q07869 whole entry, looked up): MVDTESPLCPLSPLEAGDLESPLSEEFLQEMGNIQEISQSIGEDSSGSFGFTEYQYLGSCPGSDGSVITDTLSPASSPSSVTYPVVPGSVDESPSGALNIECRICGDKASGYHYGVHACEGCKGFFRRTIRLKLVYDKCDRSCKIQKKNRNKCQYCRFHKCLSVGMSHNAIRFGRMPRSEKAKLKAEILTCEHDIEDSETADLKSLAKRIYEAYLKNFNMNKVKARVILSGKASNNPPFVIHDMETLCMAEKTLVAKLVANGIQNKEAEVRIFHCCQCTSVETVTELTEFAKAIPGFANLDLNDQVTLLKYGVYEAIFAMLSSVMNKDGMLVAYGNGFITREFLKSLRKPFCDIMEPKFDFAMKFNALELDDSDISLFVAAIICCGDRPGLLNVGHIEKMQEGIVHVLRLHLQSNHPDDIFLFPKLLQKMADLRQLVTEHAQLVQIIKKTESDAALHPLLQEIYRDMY
Sequence of Nuclear receptor ROR-gamma (Homo sapiens) (P51449 whole entry, looked up): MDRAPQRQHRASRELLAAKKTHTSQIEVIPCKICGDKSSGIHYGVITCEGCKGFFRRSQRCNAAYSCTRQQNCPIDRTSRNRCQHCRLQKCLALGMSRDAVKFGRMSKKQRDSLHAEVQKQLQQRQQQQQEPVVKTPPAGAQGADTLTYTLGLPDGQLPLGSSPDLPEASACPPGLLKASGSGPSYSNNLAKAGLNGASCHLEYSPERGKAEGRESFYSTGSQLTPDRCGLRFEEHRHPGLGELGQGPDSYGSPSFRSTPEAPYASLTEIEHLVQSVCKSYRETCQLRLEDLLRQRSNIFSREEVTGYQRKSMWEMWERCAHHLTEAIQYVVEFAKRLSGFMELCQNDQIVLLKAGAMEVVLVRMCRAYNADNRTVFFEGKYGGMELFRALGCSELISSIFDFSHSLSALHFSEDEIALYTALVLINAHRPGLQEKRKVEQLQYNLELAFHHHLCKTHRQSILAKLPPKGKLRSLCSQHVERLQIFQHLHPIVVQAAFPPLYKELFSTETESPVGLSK

On to `CC(C)(Oc1ccc(C2CC2(Cl)Cl)cc1)C(=O)O` (stereo not drawn), for which the results for the activation in assay [1] and in [2] were -1.02% and 1.65%, respectively. Also, the Potency in assay [3] is 14.1 µM (active). The Potency entry in [4] and in assay [7] was “inactive” throughout. Besides, the outcome in assay [5], in assay [6] and in [8] was inactive. For the same compound, the max response in assay [9] is 10.6%.
With `Nc1ccn([C@H]2CC[C@@H](CO)O2)c(=O)n1`, the Potency entry in assay [10], in assay [12], in assay [4], in [7], in [13] and in [14] was “inactive” throughout. For the same compound, the activation in [1] is -0.413% and 2.91%; in assay [2], -0.557% and 0.274%. The result in [11], in [5], in assay [6] and in assay [8] was inactive. The max response in assay [3] was -1.99% and 0.814%; in [9] it was -1.33% and -0.56%.
On to `CC#C[C@]1(O)CC[C@H]2[C@@H]3CCC4=CC(=O)CCC4=C3[C@@H](c3ccc(N(C)C)cc3)C[C@@]21C`, for which the Potency in assay [10] is 21.7 µM (active). Further, the activation was 4.11% in assay [2] and 14.1% in assay [15]. In addition, the max response in assay [3] is -3.32%; in assay [9] it was -29.2%. Moreover, the Potency result in assay [4] and in [7] was “inactive” each time. Also, the result in assay [5], in assay [6] and in assay [8] was inactive.
For the compound `CC(COc1ccccc1)N(CCCl)Cc1ccccc1` (stereo not drawn), the outcome in assay [11] and in [8] was inactive. Besides, the max response in [3] is -4.85% and -2.28%. Moreover, in assay [14], the Potency result was “inactive”.
With `NCCS(=O)(=O)O`, the activation is -1.87% in assay [1] and -0.375% in [15]. The Potency result in [16], in [17], in assay [12], in assay [4], in assay [7] and in assay [13] was “inactive” in each case. The result in assay [11], in [5], in assay [6] and in [8] was inactive. The max response in [3] was 5.59%; in assay [9], 5.47%.
As to `O=c1[nH]cc(F)c(=O)[nH]1`, the outcome in assay [11], in assay [6] and in assay [8] was inactive. Further, the activation in assay [15] is -0.168%. In addition, the max response in assay [3] is -2.48%; in assay [9], -3.42%. Moreover, the Potency result in [12], in assay [7], in assay [13] and in assay [14] was “inactive” each time.
Consider `Cc1cn([C@H]2C[C@H](N=[N+]=[N-])[C@@H](CO)O2)c(=O)[nH]c1=O`, for which the activation is 7.41% and -3.71% in [1]; 0.977% and -0.0662% in assay [2]; -0.858% and 1.65% in assay [15]. The outcome in assay [11], in [18], in [5], in assay [6] and in assay [8] was inactive. Moreover, the max response is 0.0124% and -0.27% in assay [3]; -2.6% in [9]. In addition, the Potency entry in assay [12], in assay [4], in [7] and in assay [13] was “inactive” in each case.
For `COc1cc2nc(N3CCN(C(=O)C4COc5ccccc5O4)CC3)nc(N)c2cc1OC` (stereo not drawn), the Potency result in [4] and in assay [7] was “inactive” in each case. Also, the call in assay [5] and in assay [6] was inactive.
As to `NC(=O)NO`, the Potency entry in assay [4] and in assay [7] was “inactive” throughout. Further, the call in assay [5] and in assay [6] was inactive.
